According to PubChem BioAssay (NCATS):
Where “and” joins values, the source holds several entries; their conditions need not be identical. Equal values may be shown once. Inconclusive results are not listed. A number with no mark means an inactive call. Calls of active or inactive are those of the source. Calls come from the whole dose curve; as a rule, active = well fitted cell-killing curve with a large enough effect; inconclusive = small, poorly fitted or top-dose-only effect; inactive = flat fitted curve, though single readings scatter.

Experiment: Cellular viability qHTS for adrenocortical cancer (ACC) cell line SW-13 (AID 1963989); note: nearly all actives have a fitted effect of over 65% in size;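 for activity (max response): cells grown in serum-free medium with ITS supplement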
Conditions: SW-13 ACC cells viability, CellTiter-Glo, 48 h; activity (max response): hits give low values
Summary of the method: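 Here, serum-free SW-13 cultures were dosed up to 46 uM. Following 48 h, ATP-dependent luminescence (CellTiter-Glo) reported viable cells, and logistic modeling produced IC50 values.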
% is set by controls: 0 for no effect and ±100 for the full control effect; potency is the fitted concentration of half-maximal effect.

Row | SMILES | activity (max response) | Potency
1 | Cc1cc(C)c(/C=C2\C(=O)Nc3ccccc32)[nH]1 | 5.7% and 12.2% | –
2 | CC(C)OC(=O)[C@H](C)N[P@](=O)(OC[C@H]1O[C@@H](n2ccc(=O)[nH]c2=O)[C@](C)(F)[C@@H]1O)Oc1ccccc1 | – | 3.98 µM (active)
3 | Cc1c(F)cc(C(=O)NC2CC2)cc1-c1c(F)cn2c(C(C)(C)C)nnc2c1F | -10.3% | –
4 | Cc1c(Cl)cccc1Nc1ccccc1C(=O)O | -8.75% | –
5 | CCCCCCCCCCCCCCCCCCNC(=O)OC1CCN(C(=O)OC[C@H](COC(=O)N(Cc2cccc[n+]2CC)C(=O)c2ccccc2OC)OC)CC1 | – | 7.31 µM (active)
6 | CNCCCN1c2ccccc2CCc2ccccc21 | – | 20.6 µM (active)
7 | CC(C)c1c(-c2ccccc2)nc2c(C#N)c[nH]n2c1=O | -8.31% | –
8 | O=c1c(-n2ccnn2)c[nH]n1-c1cc(N2CCOCC2)ncn1 | -5.69% | –
9 | COc1ccc(Oc2cc(NCCC(F)(F)F)c3ncc(-c4ccc(C(=O)NC5CC5)c(C)c4)n3n2)c(F)c1F | -17.7% | –
10 | CC1(C)O[C@@H]2C[C@H]3[C@@H]4C[C@H](F)C5=CC(=O)CC[C@]5(C)[C@H]4[C@@H](O)C[C@]3(C)[C@]2(C(=O)CO)O1 | 3.69% | –
11 | CC(=O)OCC(=O)[C@H]1CC[C@H]2[C@@H]3CCC4=CC(=O)CC[C@]4(C)[C@H]3CC[C@]12C | 2.66% | –
12 | O=C(CCCCCCCCC#CI)Oc1ccccc1 | -0.224% | –
13 | CCc1cnn2c(NCc3ccc[n+]([O-])c3)cc(N3CCCC[C@H]3CCO)nc12 | – | 0.0355 µM (active)
14 | O=[N+]([O-])c1ccc(/C=N\O)o1 | -5.61% | –
15 | OC1CCC([C@H](O)C[C@H]2c3c(F)cccc3-c3cncn32)CC1 (stereo not given in full) | -0.756% | –
16 | Cc1ccc(C(=O)Oc2ccc(C(O)CNC(C)(C)C)cc2OC(=O)c2ccc(C)cc2)cc1 (stereo not given) | -16% | –
17 | O=C(NC1CCN(CCc2c[nH]c3ccccc23)CC1)c1ccccc1 | -18.1% | –
18 | NC(N)=NC(=O)Cc1c(Cl)cccc1Cl | -7.72% | –
19 | CC1Cc2ccccc2N1C(=O)Cc1nc(N2CCOCC2)cc(=O)[nH]1 (stereo not given) | -14.8% | –
20 | CONC(=O)Nc1ccc(-c2sc3c(c2CN(C)C)c(=O)n(-c2ccc(OC)nn2)c(=O)n3Cc2c(F)cccc2F)cc1 | -5.64% | –

Row | SMILES | activity (max response) | Potency
21 | C=CC(=O)N[C@H]1CN(c2nc(Nc3cn(C)nc3OC)c3ncn(C)c3n2)C[C@@H]1F | – | 0.199 µM (active)
22 | CCc1nn(CCCN2CCN(c3cccc(Cl)c3)CC2)c(=O)n1CCOc1ccccc1 | – | 14.6 µM (active)
23 | C[C@]12CC[C@H]3[C@@H](CCC4=CC(=O)CC[C@@]43C)[C@@H]1CC[C@@H]2C(=O)CO | -8.44% | –
24 | CCOC(=O)Nc1ccc2c(c1)N(C(=O)CCN1CCOCC1)c1ccccc1S2 | -13.5% | –
25 | Cc1ccc(Nc2cc(N[C@@H]3CCCC[C@@H]3N)nnc2C(N)=O)nc1C | -5.27% | –
26 | CC#Cc1cncc(-c2ccc3c(c2)[C@@]2(N=C(C)C(N)=N2)C2(CCC(OC)CC2)C3)c1 (stereo not given in full) | -4.31% | –
27 | CCCCCCCC/C=C/C(=O)O | -1.5% | –
28 | N[C@@H](CCC(=O)O)C(=O)N[C@@H](Cc1c[nH]c2ccccc12)C(=O)O | 9.67% | –
29 | CCCC(C(=O)OCCN(CC)CC)(c1ccccc1)c1ccccc1 | – | 20.6 µM (active)
30 | Cc1cc(CC(=O)O)c(C)n1-c1ccc(Cl)cc1 | 4.84% | –
31 | CCCCC1C(=O)N(c2ccccc2)N(c2ccccc2)C1=O | -21.3% | –
32 | COc1ccccc1Oc1c(NS(=O)(=O)c2ccc(C(C)(C)C)cc2)nc(-c2ncccn2)nc1OCCO | -3.16% | –
33 | CC(C)=CCC/C(C)=C/CC/C(C)=C/CSc1ccccc1C(=O)O | -19.3% | –
34 | C/C=C/CC(C)C(O)C1C(=O)NC(CC)C(=O)N(C)CC(=O)N(C)C(CC(C)C)C(=O)NC(C(C)C)C(=O)N(C)C(CC(C)C)C(=O)NC(C)C(=O)NC(C)C(=O)N(C)C(CC(C)C)C(=O)N(C)C(CC(C)C)C(=O)N(C)C(C(C)C)C(=O)N1C (stereo not given) | -11.5% | –
35 | CCOCOC[C@H](C[C@H](C)C(=O)NO)NC(=O)c1ccc(Oc2ccccc2)cc1 | -8.03% | –
36 | COc1cc2c(cc1OC)C(=O)C(CC1CCN(Cc3ccccc3)CC1)C2 (stereo not given) | -16.2% | –
37 | N#CCC1(n2cc(-c3ncnc4[nH]ccc34)cn2)CN(C2CCN(C(=O)c3ccnc(C(F)(F)F)c3F)CC2)C1 | -10.7% | –
38 | O=C1S/C(=C\c2ccc(OCc3cccc(B(O)O)c3)cc2)C(=O)N1Cc1ccc(F)cc1 | -17.7% | –
39 | Cc1cc(O)c2c(O)c3c(O)cccc3cc2c1 | -2.49% | –
40 | COc1cc2c(NC3CCN(C4CCCCC4)CC3)nc(N3CCCN(C(C)C)CC3)nc2cc1OCCCN1CCCCC1 | – | 3.16 µM (active)
